Experimental data: PMC4336329 (PLoS ONE, 2015)
In all, about 310,000 compounds went through this assay and about 14,000 (4.5%) showed an effect of 50% or more. The effect is printed as a negative number. The full list was thinned out, with strong results kept by preference.

What follows are compounds tested against human ether-à-go-go-related gene (hERG) potassium channel (human, UniProt Q12809) (assay: primary screen, population patch clamp on CHO cells stably expressing hERG; higher = less effect of the substance).
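Also: peak tail current of the secondary pulse compared with the same well before compound.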

human ether-à-go-go-related gene (hERG) potassium channel, sequence (Q12809 whole entry, looked up): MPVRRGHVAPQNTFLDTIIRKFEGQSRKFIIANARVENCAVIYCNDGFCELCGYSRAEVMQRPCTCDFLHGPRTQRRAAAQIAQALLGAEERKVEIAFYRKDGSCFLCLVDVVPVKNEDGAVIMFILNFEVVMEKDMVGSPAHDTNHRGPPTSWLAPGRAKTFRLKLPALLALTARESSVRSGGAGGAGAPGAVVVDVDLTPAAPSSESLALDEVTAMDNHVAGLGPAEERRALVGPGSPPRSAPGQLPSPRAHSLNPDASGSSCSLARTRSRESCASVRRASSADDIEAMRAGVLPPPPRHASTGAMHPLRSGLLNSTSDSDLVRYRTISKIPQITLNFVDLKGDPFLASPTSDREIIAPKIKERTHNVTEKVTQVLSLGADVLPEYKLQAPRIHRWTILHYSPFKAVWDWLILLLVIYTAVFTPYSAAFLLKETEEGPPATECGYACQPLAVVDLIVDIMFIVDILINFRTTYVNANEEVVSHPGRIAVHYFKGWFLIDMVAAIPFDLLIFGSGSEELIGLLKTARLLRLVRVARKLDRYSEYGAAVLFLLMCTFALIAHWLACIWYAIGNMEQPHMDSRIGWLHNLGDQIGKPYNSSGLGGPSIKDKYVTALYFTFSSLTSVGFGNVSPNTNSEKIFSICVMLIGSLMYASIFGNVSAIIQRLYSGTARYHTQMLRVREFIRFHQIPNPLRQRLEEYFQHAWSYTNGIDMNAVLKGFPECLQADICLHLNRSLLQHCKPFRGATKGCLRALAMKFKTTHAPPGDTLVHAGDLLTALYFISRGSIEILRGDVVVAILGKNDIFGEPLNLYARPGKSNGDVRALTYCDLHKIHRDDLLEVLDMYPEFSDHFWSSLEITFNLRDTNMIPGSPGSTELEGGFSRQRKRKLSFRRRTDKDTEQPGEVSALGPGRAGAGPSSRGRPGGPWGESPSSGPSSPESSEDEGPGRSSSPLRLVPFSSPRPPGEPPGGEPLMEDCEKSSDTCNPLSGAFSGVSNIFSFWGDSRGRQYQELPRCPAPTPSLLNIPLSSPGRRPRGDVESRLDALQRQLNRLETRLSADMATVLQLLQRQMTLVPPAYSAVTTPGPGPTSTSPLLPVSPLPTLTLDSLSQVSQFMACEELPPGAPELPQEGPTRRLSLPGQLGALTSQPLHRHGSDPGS

SMILES	hERG current change (%, negative = inhibition) at 10uM [%]
CC(=O)Nc1ccc(S(=O)(=O)NCC(=O)OCC(=O)N2CCCc3ccccc32)cc1	4.4
Cc1cccc(C(=O)NC2CCN(CC(=O)Nc3ccccc3Cl)CC2)c1	-49
COc1cc(CN2CCN(C(c3ccccc3)c3ccccc3)CC2)cc(OC)c1OC.O=C(O)C(=O)O	-17.2
COc1ccccc1NC(=O)CCS(=O)(=O)c1ccccc1	12.7
COc1ccc(NC(=O)O/N=C/c2ccccc2)cc1	-2.52
CCN(CC)S(=O)(=O)c1cccc(-c2cn3cc(C)ccc3n2)c1	-9.87
NC(=O)c1ccc(NC(=O)CSc2nnc(-c3cccnc3)n2Cc2ccco2)cc1	6.87
c1ccc(CCc2nn3c(C4COc5ccccc5O4)nnc3s2)cc1 (stereo not shown)	-1.79
CN(C)S(=O)(=O)N1CCN(c2ccccc2)CC1	-1.78
Nc1[nH]nc2c1NN(c1ccc(Cl)cc1Cl)N2	12.4
CCN(CC)CCOC(c1ccccc1)c1ccc(C)cc1.Cl (stereo not shown)	-73
COc1ccc(-c2nn(CCC#N)cc2C(=O)NCc2ccccc2)cc1[N+](=O)[O-]	-59.7
CCOc1ccc(Nc2c3c(nc4ncnn24)CC(C)CC3)cc1 (stereo not shown)	-53.9
COCCn1c(SCc2nc3ccccc3c(=O)[nH]2)nnc1-c1ccncc1	-4.64
O=C(O)CCSc1nnnn1-c1ccccc1	-1.42
CCOC(=O)C(CCCOc1cccc(OC)c1)C(=O)OCC	-14.9
O=C(CC(c1ccccc1)c1ccccc1)NCCOCc1ccccc1	-12.6
N#Cc1cc[n+](CC(=O)c2ccc(NC(=O)c3ccccc3)cc2)cc1.[Br-]	-14.6
Cc1ccc(OCCC(=O)O)cc1	13.4
COc1ccc(-c2cc(C(=O)NC3CCCC3)c3ccccc3n2)cc1	-21.6

SMILES	hERG current change (%, negative = inhibition) at 10uM [%]
CSc1ccc(CN2CCC(C(=O)NCc3ccc(C)cc3)CC2)cc1.O=C(O)C(=O)O	-87.6
O=C(COc1ccccc1)NCc1nnc2c3ccccc3c(-c3ccccc3)nn12	-64.6
CC(C(=O)N1CCc2ccccc21)N1CCN(Cc2ccccc2)CC1 (stereo not shown)	-34
FC(F)(F)c1cnc(N2CCC(=NOCc3ccc(Cl)cc3)CC2)c(Cl)c1	29.6
O.O=C(NCc1nc2ccccc2[nH]1)c1ccc(Cl)c(S(=O)(=O)N2CCCC2)c1	-14.3
Cc1cccc(C(=O)NCC(=O)OCC(=O)N(C)CC(=O)Nc2ccccc2Cl)c1	-40.5
CCC1C(c2ccccc2)NC(c2ccccc2)CC1(O)c1ccc(F)cc1.Cl (stereo not shown)	11.4
O=C(COC(=O)[C@H](Cc1ccccc1)N1C(=O)c2ccccc2C1=O)Nc1ccc2c(c1)OCO2	-8.45
COc1ccccc1CN1CC(C(=O)N2CCCCO2)CCC1=O (stereo not shown)	-65.7
CC(C)Cn1c(N2CCN(C(=O)/C=C/c3ccccc3)CC2)nc2ccccc21	-69.1
Cn1c(CN2CCCC(C(=O)c3ccc4c(c3)OCO4)C2)nc2ccccc21 (stereo not shown)	-70.5
COc1ccc2nc(C)cc(N3CC(C)OC(C)C3)c2c1 (stereo not shown)	-49.6
O=c1[nH]c(CSc2nc3ccccc3[nH]2)nc2c1cnn2-c1ccccc1	-17.6
O=c1[nH]c(/C=C/c2ccc3c(c2)OCO3)c([N+](=O)[O-])c(=O)[nH]1	45.8
Cc1cccc(OCCOC(=O)c2ccc(F)c(S(=O)(=O)N3CCOCC3)c2)c1	-18.1
CCn1c(SCC(=O)N2CCN(c3ccccc3)CC2)nc2c(c1=O)SC(C)C2 (stereo not shown)	-48.2
O=C(NCCCN1CCN(c2ccc(F)cc2)CC1)NC12CC3CC(CC(C3)C1)C2	-73.2
CCn1cc(/C=C(\NC(=O)c2cc(OC)c(OC)c(OC)c2)C(=O)NCCN2CCOCC2)c2ccccc21	10.8
COc1ccc(OC)c(CN2CCN(Cc3cc(OC)c(OC)c(OC)c3)CC2)c1	9.45
CCN(CC(=O)NC(C)(C)C)C(=O)C(c1ccccc1)c1ccccc1	23.5
